Results taken from PubChem BioAssay (NCATS).
“And” between values parts separate entries of the source, which are not always exact repeats. Equal entries are not always repeated. Records with an inconclusive call do not appear. The source made the active and inactive calls. Unless noted, the call rests on the fitted dose curve; in most records, active means well fitted curve in the direction sought with a large enough effect; inconclusive means small, poorly fitted or top-dose-only effect, or another doubt; inactive means no such curve, though single readings can be large; an effect the other way counts as inactive or inconclusive.

Experiments:
[1] = Cellular Toxicity (caspase-3) H-4-II-E (AID 663);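 further: cells exposed to compound for 16 hr before readout; 0% = DMSO basal and 100% = 100 µM tamoxifen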
In short: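 H-4-II-E rat hepatoma, 1500 cells/well, 5 hr settle at 37 °C; compound 16 hr, 37 °C, complete medium; Caspase-Glo 3/7, 20 min RT; luminescence. DMSO = 0%, 100 uM tamoxifen = 100%; Hill-equation AC50.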

[2] = Cellular Toxicity (caspase-3) Hek293 (AID 664);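 further: cells exposed to compound for 16 h at 37 °C before readout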
In short: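 qHTS, HEK293 (human embryonic kidney), 16 h cpd exposure in complete medium. Caspase-3/7 activation = luminescence increase; normalized to DMSO/100 uM tamoxifen; Hill-fit AC50.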

[3] = Cellular Toxicity (caspase-3) N2a (AID 665);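 further: compound exposure lasted 16 h at 37 °C before readout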
In short: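 Caspase-3/7 activation, measured as increased luminescence from aminoluciferin release, is quantified in mouse N2a cells exposed to compounds for 16 h. Values are normalized to DMSO and 10 uM staurosporine, with AC50 derived by Hill modelling.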

[4] = Cellular Toxicity (caspase-3) NIH 3T3 (AID 666);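 further: caspase signal read after 16 h compound exposure; 0% = DMSO basal and 100% = 100 µM tamoxifen stimulation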
In short: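 Cells were plated at 1000 per well and incubated 5 hr at 37°C, then compound was added for 16 hr. Caspase-Glo 3/7 reagent followed for 20 min at room temperature before luminescence was read.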

[5] = Cellular Toxicity (caspase-3) Renal Proximal Tubule (AID 667); conditions: renal proximal tubule cells; at 91.7 µM (top of the series) unless noted;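 further: cells exposed to compound for 16 hours at 37 °C before detection; 0% = DMSO basal and 100% = 10 µM staurosporine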
In short: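 In qHTS format, rat primary proximal tubule cells seeded at 1000 per well are exposed to compounds for 16 hours at 37 °C. An increase in Caspase-Glo 3/7 luminescence indicates caspase activation.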

[6] = molecular target: Cytochrome P450 3A4 (Homo sapiens) (UniProt P08684); test: qHTS Assay for Activators of Cytochrome P450 3A4 (AID 885); further: nearly all actives have a fitted effect of over 65% in size
Sequence of Cytochrome P450 3A4 (Homo sapiens) (P08684 whole entry, looked up): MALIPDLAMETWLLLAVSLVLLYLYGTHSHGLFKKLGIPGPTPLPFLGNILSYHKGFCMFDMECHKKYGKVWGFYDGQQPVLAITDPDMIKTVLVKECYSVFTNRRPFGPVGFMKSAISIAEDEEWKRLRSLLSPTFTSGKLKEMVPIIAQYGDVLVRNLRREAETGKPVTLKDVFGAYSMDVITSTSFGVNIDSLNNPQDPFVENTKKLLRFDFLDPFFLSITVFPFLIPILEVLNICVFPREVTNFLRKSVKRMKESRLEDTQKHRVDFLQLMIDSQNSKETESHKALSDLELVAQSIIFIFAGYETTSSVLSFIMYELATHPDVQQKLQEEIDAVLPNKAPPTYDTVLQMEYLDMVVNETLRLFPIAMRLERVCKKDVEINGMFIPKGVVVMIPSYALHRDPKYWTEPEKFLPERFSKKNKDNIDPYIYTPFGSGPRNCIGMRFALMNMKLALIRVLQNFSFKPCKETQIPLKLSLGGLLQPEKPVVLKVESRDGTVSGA
In short: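 Human CYP3A4 dealkylates Luciferin-PPXE to luciferin, which luciferase detection converts to light. Substrate was at its KM (25uM), buffer 200mM KPO4, reaction 60 min at RT.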

[7] = molecular target: Cytochrome P450 3A4 (Homo sapiens) (UniProt P08684); test: qHTS Assay for Inhibitors and Substrates of Cytochrome P450 3A4 (AID 884); further: nearly all actives have a fitted effect of over 50% in size; further: potency means the concentration at half of the fitted maximal effect; on activity change, negative = inhibition: on the % scale 0 is the no-effect control and ±100 the full control effect
In short: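 Luminescent readout of luciferin produced by CYP3A4 (20 nM) dealkylation of Luciferin-PPXE, 25 uM (its KM). NADPH-driven reaction ran 60 min at RT after 10 min compound preincubation; data scaled to 57 uM ketoconazole as 100% inhibition.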

[8] = MultiTox-Fluor Cytotoxicity Assay - LYMP1-001 - Dead Cells (AID 946);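 further: 0% = DMSO and 100% = tetraoctylammonium bromide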
In short: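 LYMP1-001 lymphoblastoid cells (2500/well) treated 16 h at 37 C. Dead-cell protease cleavage of bis-AAF-R110 read at Ex/Em 485/520. Normalized to DMSO and 15 uM tetraoctylammonium bromide; AC50 from Hill fits.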

[9] = molecular target: Cytochrome P450 2D6 (Homo sapiens) (UniProt P10635); test: qHTS Assay for Inhibitors and Substrates of Cytochrome P450 2D6 (AID 891); further: nearly all actives have a fitted effect of over 60% in size; further: potency means the concentration at half of the fitted maximal effect;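 on activity change, negative = inhibition: luciferin methyl ether substrate demethylated by CYP2D6 with NADPH regeneration; on the % scale 0 is the no-effect control and ±100 the full control effect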
Sequence of Cytochrome P450 2D6 (Homo sapiens) (P10635 whole entry, looked up): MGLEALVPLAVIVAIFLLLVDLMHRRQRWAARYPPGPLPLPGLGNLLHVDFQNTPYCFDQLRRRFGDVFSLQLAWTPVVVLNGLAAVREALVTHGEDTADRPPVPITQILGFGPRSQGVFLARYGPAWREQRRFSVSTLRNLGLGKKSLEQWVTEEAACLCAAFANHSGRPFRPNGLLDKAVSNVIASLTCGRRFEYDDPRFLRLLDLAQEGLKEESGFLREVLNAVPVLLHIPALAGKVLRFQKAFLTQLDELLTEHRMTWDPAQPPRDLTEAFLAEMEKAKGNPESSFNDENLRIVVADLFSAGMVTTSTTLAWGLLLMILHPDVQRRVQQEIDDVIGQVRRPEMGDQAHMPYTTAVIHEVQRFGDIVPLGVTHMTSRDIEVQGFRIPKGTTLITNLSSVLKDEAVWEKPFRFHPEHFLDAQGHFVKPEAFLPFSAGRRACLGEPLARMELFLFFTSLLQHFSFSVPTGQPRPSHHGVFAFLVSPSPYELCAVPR
In short: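 Luminescent read-out of luciferin formed by 5 nM human CYP2D6 demethylating 30 uM Luciferin-ME EGE (Km level) over 60 min at room temperature after NADPH regeneration addition. Data normalized to full inhibition by 1.43 uM quinidine.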

[10] = molecular target: Guanine nucleotide-binding protein G(i) subunit alpha-1 (Homo sapiens) (UniProt P63096); test: qHTS Assay for Inhibitors of RGS12 GoLoco Motif Activity (Green Fluorophore) (AID 879);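 further: 0% = labeled peptide with Gαi1 and full inhibition = labeled peptide alone without protein; negative values mean loss of peptide binding seen as reduced polarization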
Sequence of Guanine nucleotide-binding protein G(i) subunit alpha-1 (Homo sapiens) (P63096 whole entry, looked up): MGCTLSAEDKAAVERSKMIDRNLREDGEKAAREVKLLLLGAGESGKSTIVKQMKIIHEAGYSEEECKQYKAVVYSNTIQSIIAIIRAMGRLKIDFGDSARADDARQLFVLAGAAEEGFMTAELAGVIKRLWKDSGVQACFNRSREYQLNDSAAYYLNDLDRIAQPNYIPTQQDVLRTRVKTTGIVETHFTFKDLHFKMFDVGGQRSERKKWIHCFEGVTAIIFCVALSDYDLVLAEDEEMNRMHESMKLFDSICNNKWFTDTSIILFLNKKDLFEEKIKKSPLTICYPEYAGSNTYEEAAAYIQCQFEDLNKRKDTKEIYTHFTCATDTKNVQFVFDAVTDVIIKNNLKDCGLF
In short: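 A drop in FITC polarization marked displacement of the FITC-tagged RGS12 GoLoco peptide (10 nM) from Gαi1 (50 nM). Compounds were incubated 10 min at room temperature in Tris pH 7.5 buffer containing 150 mM NaCl, 0.1 mM GDP and 0.05% NP40; unlabeled peptide titration served as control.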

[11] = qHTS Assay for Identification of Small Molecule Antagonists for NFkB Signaling Pathway (AID 895; active means well fitted inhibition curve with a large enough effect in the signal ratio, with a control signal flat, not every such curve was filed as active; the % refers to the signal ratio; further: on the % scale 0 is the no-effect control and ±100 the full control effect)
In short: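 ME-180 NFkB-bla cells (beta-lactamase under NFkB response element), plated overnight, treated with compound then 10 pM TNF alpha (about EC50) for 5 hrs at 37 C. LiveBLAzer FRET read at 460/530 nm emission, 405 nm excitation.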

[12] = qHTS Assay for Identification of Small Molecule Agonists for Thrombopoietin (TPO) Signaling Pathway (AID 917); further: on the % scale 0 is the no-effect control and ±100 the full control effect
In short: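 Quantitative HTS for pathway activators: compounds were pin-transferred onto IL-3-starved Ba/F3 cells expressing human TPO receptor, TPO was added at its EC50 (26 pM final), and after 24 hrs at 37 C reporter luciferase was measured.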

[13] = molecular target: Muscarinic acetylcholine receptor M1 (Rattus norvegicus) (UniProt P08482); test: qHTS Assay for Antagonists of Acetylcholine Muscarinic M1 Receptor: Kinetic Measurement of Intracellular Calcium Response (AID 943); further: nearly all actives have a fitted effect of over 75% in size; further: potency means the concentration at half of the fitted maximal effect;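 on activity change, negative = inhibition: Fluo-4 calcium signal as peak divided by basal fluorescence over 4 min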
Sequence of Muscarinic acetylcholine receptor M1 (Rattus norvegicus) (P08482 whole entry, looked up): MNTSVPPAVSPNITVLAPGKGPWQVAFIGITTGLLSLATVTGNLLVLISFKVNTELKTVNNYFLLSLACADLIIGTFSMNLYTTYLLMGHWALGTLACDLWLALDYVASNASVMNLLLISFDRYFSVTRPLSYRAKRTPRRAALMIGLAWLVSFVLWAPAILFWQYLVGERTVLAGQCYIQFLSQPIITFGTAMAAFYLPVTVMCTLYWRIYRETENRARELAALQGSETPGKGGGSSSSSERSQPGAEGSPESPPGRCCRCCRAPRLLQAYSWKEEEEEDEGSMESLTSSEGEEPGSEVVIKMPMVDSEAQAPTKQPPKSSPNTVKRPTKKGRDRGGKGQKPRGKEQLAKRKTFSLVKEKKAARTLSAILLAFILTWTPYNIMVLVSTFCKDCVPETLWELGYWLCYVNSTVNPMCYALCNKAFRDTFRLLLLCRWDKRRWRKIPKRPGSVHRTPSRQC
In short: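 Antagonism is measured as inhibition of the carbachol-evoked calcium rise in CHO cells transfected with rat M1. Cells are dye-loaded, exposed to compound for 10 min, then stimulated with 100 nM carbachol (EC80).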

[14] = molecular target: Muscarinic acetylcholine receptor M1 (Rattus norvegicus) (UniProt P08482); test: qHTS Assay for Antagonists of Acetylcholine Muscarinic M1 Receptor: Measurement of IP-One Response (AID 944); further: nearly all actives have a fitted effect of over 75% in size; further: potency means the concentration at half of the fitted maximal effect
In short: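 Antagonist mode with rat M1 receptor transfected into CHO cells. Compound is added first for 10 min, carbachol at its EC80 follows for 30 min, and lysis reagents then allow TR-FRET detection of accumulated IP1.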

[15] = molecular target: Pyruvate kinase (Leishmania mexicana) (UniProt Q27686); test: qHTS Validation Assay for Inhibitors of Leishmania Mexicana Pyruvate Kinase (AID 945);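 further: 0% = DMSO only neutral control wells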
Sequence of Pyruvate kinase (Leishmania mexicana) (Q27686 2-499 E452W): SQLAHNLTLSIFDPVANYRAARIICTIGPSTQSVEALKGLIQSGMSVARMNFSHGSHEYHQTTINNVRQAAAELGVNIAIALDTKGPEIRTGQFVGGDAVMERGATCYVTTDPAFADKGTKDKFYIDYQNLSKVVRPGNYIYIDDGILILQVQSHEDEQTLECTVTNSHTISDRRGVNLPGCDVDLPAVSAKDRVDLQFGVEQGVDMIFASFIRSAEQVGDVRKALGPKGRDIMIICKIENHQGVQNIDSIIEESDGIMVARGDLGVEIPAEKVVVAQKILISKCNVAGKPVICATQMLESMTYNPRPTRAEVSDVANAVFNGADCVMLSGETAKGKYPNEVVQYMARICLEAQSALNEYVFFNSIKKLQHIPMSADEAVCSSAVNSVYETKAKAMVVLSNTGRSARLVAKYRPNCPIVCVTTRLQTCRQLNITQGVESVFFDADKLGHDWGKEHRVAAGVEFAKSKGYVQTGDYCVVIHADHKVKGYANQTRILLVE
In short: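 Compounds are tested as eight-point concentration series. Reactions contain 0.2 nM LmPYK E451W, 0.5 mM PEP, 0.1 mM ADP, 7 mM MgCl2 and 50 mM KCl at pH 7.2, run 1 h at room temperature, then read by PKLight luminescence.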

[16] = Confirmation and Secondary Assay for Modulators of Hemoglobin Beta Chain Splicing at IVS2 654 locus (AID 910);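 further: HeLa cells stably carrying EGFP split by mutant beta-globin IVS2-654 intron; % of control where 0% means no effect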
In short: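 HeLa cells stably expressing EGFP interrupted by β-globin IVS2-654 intron, seeded overnight in Opti-MEM/2% FCS, then treated 2 days at 37 °C. Restored splicing read as total peak GFP intensity per well by laser scanning cytometry (488 nm excitation, 500–520 nm emission); 500 nM antisense PNA as control.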

[17] = Confirmation and Secondary Assay for Modulators of Hemoglobin Beta Chain Splicing at IVS2 705 locus (AID 930);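 further: HeLa cells stably expressing the EGFP-705 splicing reporter; GFP fluorescence per well restored by corrected splicing of the IVS2-705 intron in EGFP; % of control where 0% means no effect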
In short: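 Fluorescence gain (488 nm laser, 500-520 nm PMT) reflects restored correct splicing of a mutant IVS2-705 intron inside EGFP in stably transfected HeLa cells after 2-day compound treatment.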

[18] = molecular target: Cytochrome P450 2C9 (Homo sapiens) (UniProt P11712); test: qHTS Assay for Inhibitors and Substrates of Cytochrome P450 2C9 (AID 883); further: nearly all actives have a fitted effect of over 60% in size; further: potency means the concentration at half of the fitted maximal effect
Sequence of Cytochrome P450 2C9 (Homo sapiens) (P11712 whole entry, looked up): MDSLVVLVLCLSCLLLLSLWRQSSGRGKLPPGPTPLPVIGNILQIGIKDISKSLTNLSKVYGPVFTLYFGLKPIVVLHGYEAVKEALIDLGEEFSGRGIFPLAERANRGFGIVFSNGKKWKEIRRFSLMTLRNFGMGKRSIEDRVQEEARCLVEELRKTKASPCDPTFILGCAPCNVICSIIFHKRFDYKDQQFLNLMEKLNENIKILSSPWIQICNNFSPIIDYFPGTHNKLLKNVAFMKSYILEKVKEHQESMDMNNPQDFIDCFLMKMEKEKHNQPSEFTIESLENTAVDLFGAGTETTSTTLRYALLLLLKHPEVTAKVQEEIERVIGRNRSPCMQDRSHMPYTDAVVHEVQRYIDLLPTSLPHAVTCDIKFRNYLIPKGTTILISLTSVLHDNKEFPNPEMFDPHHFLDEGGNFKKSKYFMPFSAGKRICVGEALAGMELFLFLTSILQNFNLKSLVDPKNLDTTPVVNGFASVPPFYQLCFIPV
In short: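 10nM CYP2C9 + 100uM Luciferin-H (=KM), 25mM KPO4; cpd 10 min 37C; NADPH regen, 60 min 37C; stop/detect with P450 Glo-Buffer 20 min; luminescence. Norm. to 57uM sulphaphenazole as full inhibition.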

[19] = qHTS Assay for Identification of Small Molecule Antagonists for Thrombopoietin (TPO) Signaling Pathway (AID 918); conditions: TPO-dependent cell signaling reporter, antagonist mode; further: potency means the concentration at half of the fitted maximal effect; nearly all actives have a fitted effect of over 60% in size
In short: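 Inhibitors of TPO signaling are sought by stimulating IL-3-starved murine Ba/F3 cells (human TPO receptor, Glycoprotein IIb-driven luciferase) with TPO at its EC50 of 26 pM alongside compound. After 24 hrs at 37 C, reporter luminescence is measured.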

C[C@]12CCC(=O)C[C@@H]1CC[C@@H]1[C@@H]2CC[C@]2(C)[C@@H](O)CC[C@@H]12
inactive: outcome [1] | outcome [2] | outcome [3] | Potency [4] | caspase-3 activation [5] 0.8% | outcome [6]

CC(C)Nc1ccc(Nc2ccccc2)cc1
inactive: outcome [2] | outcome [3] | Potency [4] | caspase-3 activation [5] 11.6% [at 91.7 µM, primary cells freshly taken from rat, solvent-only wells 0%, staurosporine 100%] | outcome [6]

ClC=C(Cl)Cl
inactive: outcome [1] | outcome [2] | outcome [3] | Potency [4] | caspase-3 activation [5] -7.81% [at 91.7 µM, primary cells freshly taken from rat, solvent-only wells 0%, staurosporine 100%] | Potency [7] | Potency [8]

S=C=S
inactive: outcome [1] | outcome [2] | outcome [3] | Potency [4] | caspase-3 activation [5] 4.15% [at 91.7 µM, primary cells freshly taken from rat, solvent-only wells 0%, staurosporine 100%] | Potency [7] | Potency [8]

CC(C)(C)c1cc(O)ccc1O
inactive: outcome [1] | outcome [2] | outcome [3] | Potency [4] | caspase-3 activation [5] -12.4% and -3.67% | Potency [7] | activity change, negative = inhibition [9] 11.9% [at 11.4 µM] | Potency [8]

O=Cc1ccco1
inactive: outcome [1] | outcome [2] | outcome [3] | Potency [4] | caspase-3 activation [5] -8.6% [at 91.7 µM, primary cells freshly taken from rat, solvent-only wells 0%, staurosporine 100%] | Potency [7] | Potency [8]

CC(C)CCON=O
inactive: outcome [1] | outcome [2] | outcome [3] | Potency [4] | caspase-3 activation [5] -0.158% | Potency [7] | Potency [8]

NC(=O)c1cc(N2CC2)c([N+](=O)[O-])cc1[N+](=O)[O-]
inactive: Potency [10] | outcome [6] | Potency [11] | Potency [12] | Potency [13] | Potency [14] | Potency [15]

O=C1CCO1
inactive: outcome [1] | outcome [2] | outcome [3] | Potency [4] | caspase-3 activation [5] -9.04% [at 91.7 µM, primary cells freshly taken from rat, solvent-only wells 0%, staurosporine 100%] | Potency [7] | outcome [16] | outcome [17] | Potency [8]

O=S1(=O)N(CCN2CC=C(c3c[nH]c4cc(F)ccc34)CC2)c2cccc3c2N1CCC3
inactive: Potency [10] | outcome [6] | Potency [11] | Potency [15]
active: Potency [7] 5.01 µM | Potency [9] 0.199 µM | Potency [13] 15.8 µM | Potency [14] 14.1 µM

COc1ccc2[nH]cc(CCN)c2c1
inactive: Potency [10] | Potency [7] | outcome [16] | Potency [12] | outcome [17] | Potency [13] | Potency [14] | Potency [15]

[O]=[Cr](=[O])([OH])[O][Cr](=[O])(=[O])[OH]
active: caspase-3 activation [5] 101%
inactive: outcome [1] | outcome [2] | outcome [3] | Potency [7] | Potency [8]

CCS(=O)(=O)Nc1cccc(C(=C2CCCCC2)c2cnc[nH]2)c1
inactive: Potency [10] | outcome [6] | Potency [12] | Potency [14] | Potency [15]
active: Potency [18] 0.631 µM | Potency [7] 0.316 µM | Potency [9] 7.94 µM

NNC(N)=O
inactive: outcome [1] | outcome [2] | outcome [3] | Potency [4] | caspase-3 activation [5] 4.27% | Potency [10] | Potency [7] | Potency [15] | Potency [8]

CCOC(=O)c1ccccc1C(=O)OCC
inactive: outcome [1] | outcome [2] | outcome [3] | Potency [4] | caspase-3 activation [5] 7.7% and 0.83% | Potency [7] | Potency [8]

C=CCN=C=S
inactive: outcome [1] | outcome [2] | outcome [3] | Potency [4] | caspase-3 activation [5] -1.14% [at 91.7 µM, primary cells freshly taken from rat, solvent-only wells 0%, staurosporine 100%] | outcome [6] | Potency [8]

COC1=CC(=O)O[C@@H](/C=C/c2ccccc2)C1
inactive: outcome [1] | outcome [2] | outcome [3] | Potency [4] | caspase-3 activation [5] -6.32% | Potency [7] | Potency [8]

CCCN(CCC)CCc1c[nH]c2ccc(C(N)=O)cc12
inactive: Potency [18] | Potency [11] | Potency [12] | Potency [15]

CC(=O)NBr
inactive: Potency [10] | Potency [12] | Potency [14] | Potency [15]

Clc1cc(I)cc(Cl)c1NC1=NCCN1
inactive: Potency [10] | Potency [11] | Potency [12] | Potency [14] | Potency [15]
active: Potency [9] 3.98 µM | Potency [13] 15.8 µM

CC(C)(C)c1cc(C=C(C#N)C#N)cc(C(C)(C)C)c1O
inactive: outcome [6] | Potency [15]
active: Potency [18] 0.0316 µM | Potency [7] 3.16 µM | Potency [19] 1.58 µM | Potency [14] 1.41 µM
